The target in experiment [1] is T1, Estrogen receptor (Homo sapiens) + Estrogen receptor beta (Homo sapiens) (UniProt P03372+Q92731). Description: OT_ER_ERaERb_0480: Odyssey Thera (OT) 8-hour HEK293T Protein-Complementation Assay for Estrogen Receptor-alpha/-beta Heterodimer (AID 2283352). A digest of the protocol: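 HEK293T cells expressing ER-alpha/ER-beta LBD fusions to complementary reporter fragments were dosed with compound for 8 hours. Heterodimer formation was read as increased nuclear (agonist) or nuclear plus cytoplasmic (antagonist) mean fluorescence intensity versus DMSO vehicle.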

Experiment [2] deals with T1, Estrogen receptor (Homo sapiens) + Estrogen receptor beta (Homo sapiens). The experiment can be described thus: OT_ER_ERaERb_1440: Odyssey Thera (OT) 24-hour HEK293T Protein-Complementation Assay for Estrogen Receptor-alpha/-beta Homodimer (AID 2283356).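 Note: heteromer of ER alpha and ER beta binding domains; hits raise reporter fluorescence and both agonists and antagonists give an increase.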 An outline of the steps:
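HEK293T cells stably expressing a PCA pair of ERα LBD (aa 310-547) and ERβ LBD (aa 263-489) were dosed for 24 h. Fluorescence intensity increase versus DMSO vehicle was fitted as gain-of-signal.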

In experiment [3] the target is Estrogen receptor beta (Homo sapiens) (UniProt Q92731). Description: OT_ER_ERbERb_0480: Odyssey Thera (OT) 8-hour HEK293T Protein-Complementation Assay for Estrogen Receptor-beta/-beta Homodimer (AID 2283357).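 Note: active means signal gain over DMSO baseline.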 An outline of the steps: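 Readout: increase in mean fluorescence intensity (nucleus for agonists; nucleus plus cytoplasm for antagonists) relative to DMSO, from a reporter-fragment complementation of human ER-beta LBD homodimer in HEK293T cells dosed 8 hours.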

Experiment [4] deals with Retinoic acid receptor alpha (Homo sapiens) (UniProt P10276). The experiment can be described thus: NVS_NR_hRAR_Antagonist: NovaScreen (NVS) Nuclear Receptor Binding Assay for human Retinoic Acid Alpha Receptor Antagonism (RAR) (AID 2283358). A digest of the protocol:
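Cell-free TR-FRET binding assay on extracted receptor protein, run in antagonist mode; signal read 2 hours after chemical dosing. Loss of signal was fitted relative to DMSO baseline. Screened at 25 uM in duplicate, actives followed up in concentration series.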

The target in experiment [5] is human Thyroid Receptor Alpha (TRa), THRA (gene 7067) (UniProt P10827). Description: NVS_NR_hTRa_Antagonist: NovaScreen (NVS) Nuclear Receptor Binding Assay for human Thyroid Receptor Alpha Antagonism (TRa) (AID 2283362). A digest of the protocol:
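Cell-free binding assay on extracted receptor protein, read 1 h after chemical dosing by AlphaLISA chemiluminescence; loss of signal relative to DMSO baseline marks antagonism. Primary screen ran in duplicate at 25 uM, with concentration series for actives.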

The target in experiment [6] is Androgen Receptor/SRC-1 Co-activator, AR (gene 367) (UniProt P10275). Description: OT_AR_ARSRC1_0960: Odyssey Thera (OT) 16-hour HEK293T Protein-Complementation Assay for Androgen Receptor/SRC-1 Co-activator (AID 2283353).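 Note: actives raise the signal above DMSO so potency reflects increased AR and SRC-1 complex.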 A digest of the protocol:
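Split-Venus PCA, AR/SRC-1 fusions, stable HEK293T; 16 h compound exposure; imaged at 488 and 635 nm; N/C ratio (488 nm channel), min 400 cells/image; positive-direction fit, DMSO baseline.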

The target is the same in experiment [7]. The experiment can be described thus: OT_AR_ARSRC1_0480: Odyssey Thera (OT) 8-hour HEK293T Protein-Complementation Assay for Androgen Receptor/SRC-1 Co-activator (AID 2283354).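 Note: hits raise the complementation signal above DMSO so AC50 marks enhancers.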 An outline of the steps: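 HEK293T cells stably expressing AR and SRC-1 fused to split Venus YFP fragments via (Gly4Ser)2 linkers were read 8 h after compound dosing. Complementation was imaged at 488 and 635nm, and nuclear/cytoplasmic fluorescence ratio (488nm) was taken over ≥400 cells; gain-of-signal versus DMSO.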

In experiment [8] the target is human Peroxisome Proliferator-activated Receptor alpha (PPARa), PPARA (gene 5465) (UniProt Q07869). Description: NVS_NR_hPPARa: NovaScreen (NVS) Nuclear Receptor Binding Assay for human Peroxisome Proliferator-activated Receptor alpha (PPARa) (AID 2283359).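 Note: activity means loss of TR-FRET signal versus DMSO baseline.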 A digest of the protocol:
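Cell-free binding assay with extracted human protein, read by TR-FRET 1 h after chemical dosing. Loss of signal relative to DMSO baseline indicates binding. Primary screen used duplicate single concentration (25 uM); actives followed up in concentration series.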

For experiment [9], the target named is rat Mineralocorticoid Receptor (MR), Nr3c2 (gene 25672) (UniProt P22199). Description: NVS_NR_rMR: NovaScreen (NVS) Nuclear Receptor Binding Assay for rat Mineralocorticoid Receptor (MR) (AID 2283355). A digest of the protocol: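 Cell-free radioligand binding to MR in adrenalectomized rat brain supernatant, scintillation counted 24 h after dosing. Loss of signal versus DMSO baseline marks displacement. Primary screen in duplicate at 25 uM; actives retested as concentration series.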

Experiment [10] has as its target Retinoic acid receptor alpha (Homo sapiens) (UniProt P10276). Description: NVS_NR_hRARa_Agonist: NovaScreen (NVS) Nuclear Receptor Binding Assay for human Retinoic Acid Alpha Receptor Agonism (RAR) (AID 2283361). The method, then: NVS_NR_hRARa_Agonist is a biochemical, single-readout assay that uses extracted gene-proteins in a cell-free assay. Measurements were taken 2 hours after chemical dosing in a 384-well plate.NVS_NR_hRARa_Agonist is one of one assay component(s) measured or calculated from the NVS_NR_hRARa_Agonist assay. It is designed to make measurements of fluorescent resonance energy transfer, a form of binding reporter, as detected with fluorescent resonance energy transfer signals by Time-Resolved Fluorescence Resonance Energy Transfer (TR-FRET) technology.Data from the assay component NVS_NR_hRARa_Agonist was analyzed into 1 assay endpoint. This assay endpoint, NVS_NR_hRARa_Agonist, was analyzed in the positive analysis fitting direction relative to DMSO as the negative control and baseline of activity. Using a type of binding reporter, gain-of-signal activity can be used to understand changes in the binding as they relate to the gene RARA. Furthermore, this assay endpoint can be referred to as a primary readout, because the performed assay has only produced 1 assay endpoint. To generalize the intended target to other relatable targets, this assay endpoint is annotated to the nuclear receptor intended target family, where the subfamily is non-steroidal.
Binding assays used specific radioligands (tritiated, iodinated) with non-radioactive competitive displacement ligands in agonist or antagonist protocols (as indicated) and various reference compounds and inhibitors to titrate specific binding to receptors and transporters. Most enzyme assays (CYPs, kinases, phosphatases, proteases, HDACs) used recombinant protein and specific substrates (fluorescence mostly, some colorimetric and radioactive) and inhibitors, followed by a biochemical separation of substrate and product. All assays for the biochemical HTS were initially run in duplicate at a single concentration (10 uM for CYP450 assays and 25 uM for all others). […] Each assay was run with positive and negative controls, and concurrent controls on every plate. The follow-up (secondary) screen tested active chemical-pairs in concentration series, as well as a few additional assays not tested in the primary screen, some selected negative inactives, and several cases re-run in the concentration series for confirmatory purposes.

The structures appear in SMILES notation. Several values for one entry are separate records, joined by “and”; a condition that tells them apart may be missing. Equal entries are not always repeated. Results filed as inconclusive are left out. Activity calls are given as the source filed them. Rule for the calls: active = hit-call score of the fitted dose curve at least 0.9, where 1 is the maximum; inconclusive = response in the unintended direction; inactive = score below 0.9.

human Thyroid Receptor Alpha (TRa), THRA (gene 7067), sequence (P10827 whole entry, looked up): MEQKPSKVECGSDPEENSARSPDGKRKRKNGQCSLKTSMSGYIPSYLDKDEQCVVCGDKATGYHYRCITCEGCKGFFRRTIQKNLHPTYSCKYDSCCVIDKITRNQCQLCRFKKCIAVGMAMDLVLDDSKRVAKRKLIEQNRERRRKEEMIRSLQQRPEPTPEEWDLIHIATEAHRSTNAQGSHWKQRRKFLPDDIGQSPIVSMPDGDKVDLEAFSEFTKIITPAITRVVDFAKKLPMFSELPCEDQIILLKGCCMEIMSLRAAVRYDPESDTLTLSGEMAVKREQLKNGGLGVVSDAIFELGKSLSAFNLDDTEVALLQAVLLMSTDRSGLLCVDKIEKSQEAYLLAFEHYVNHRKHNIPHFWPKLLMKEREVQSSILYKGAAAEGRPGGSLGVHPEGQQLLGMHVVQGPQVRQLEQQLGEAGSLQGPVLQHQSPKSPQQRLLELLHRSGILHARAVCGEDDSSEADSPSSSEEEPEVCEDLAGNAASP
Retinoic acid receptor alpha (Homo sapiens), sequence (P10276 whole entry, looked up): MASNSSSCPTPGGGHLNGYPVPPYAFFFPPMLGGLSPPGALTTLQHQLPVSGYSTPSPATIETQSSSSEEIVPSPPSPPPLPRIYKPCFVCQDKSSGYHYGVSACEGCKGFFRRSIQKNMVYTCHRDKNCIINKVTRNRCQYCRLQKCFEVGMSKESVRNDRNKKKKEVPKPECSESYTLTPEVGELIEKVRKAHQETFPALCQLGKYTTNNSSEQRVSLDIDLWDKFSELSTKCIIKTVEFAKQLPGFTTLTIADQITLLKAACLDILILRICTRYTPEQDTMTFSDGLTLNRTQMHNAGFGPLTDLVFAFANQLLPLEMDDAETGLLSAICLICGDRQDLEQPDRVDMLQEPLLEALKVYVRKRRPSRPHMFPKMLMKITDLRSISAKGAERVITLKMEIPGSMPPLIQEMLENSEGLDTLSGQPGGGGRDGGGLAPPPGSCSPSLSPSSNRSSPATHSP
human Peroxisome Proliferator-activated Receptor alpha (PPARa), PPARA (gene 5465), sequence (Q07869 whole entry, looked up): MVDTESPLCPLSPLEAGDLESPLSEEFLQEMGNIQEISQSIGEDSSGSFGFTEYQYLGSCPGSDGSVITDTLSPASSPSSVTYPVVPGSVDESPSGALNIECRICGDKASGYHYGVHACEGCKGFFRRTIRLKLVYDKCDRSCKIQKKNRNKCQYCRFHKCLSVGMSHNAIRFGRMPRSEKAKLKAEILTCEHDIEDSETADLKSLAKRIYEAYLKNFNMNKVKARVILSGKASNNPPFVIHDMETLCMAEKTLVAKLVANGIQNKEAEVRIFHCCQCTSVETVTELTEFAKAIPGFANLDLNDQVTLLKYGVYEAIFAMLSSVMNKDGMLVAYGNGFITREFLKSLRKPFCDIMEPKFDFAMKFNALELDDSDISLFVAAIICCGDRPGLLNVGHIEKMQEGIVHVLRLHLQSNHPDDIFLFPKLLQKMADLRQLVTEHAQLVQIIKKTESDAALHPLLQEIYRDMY
Androgen Receptor/SRC-1 Co-activator, AR (gene 367), sequence (P10275 whole entry, looked up, the tested form may be a part): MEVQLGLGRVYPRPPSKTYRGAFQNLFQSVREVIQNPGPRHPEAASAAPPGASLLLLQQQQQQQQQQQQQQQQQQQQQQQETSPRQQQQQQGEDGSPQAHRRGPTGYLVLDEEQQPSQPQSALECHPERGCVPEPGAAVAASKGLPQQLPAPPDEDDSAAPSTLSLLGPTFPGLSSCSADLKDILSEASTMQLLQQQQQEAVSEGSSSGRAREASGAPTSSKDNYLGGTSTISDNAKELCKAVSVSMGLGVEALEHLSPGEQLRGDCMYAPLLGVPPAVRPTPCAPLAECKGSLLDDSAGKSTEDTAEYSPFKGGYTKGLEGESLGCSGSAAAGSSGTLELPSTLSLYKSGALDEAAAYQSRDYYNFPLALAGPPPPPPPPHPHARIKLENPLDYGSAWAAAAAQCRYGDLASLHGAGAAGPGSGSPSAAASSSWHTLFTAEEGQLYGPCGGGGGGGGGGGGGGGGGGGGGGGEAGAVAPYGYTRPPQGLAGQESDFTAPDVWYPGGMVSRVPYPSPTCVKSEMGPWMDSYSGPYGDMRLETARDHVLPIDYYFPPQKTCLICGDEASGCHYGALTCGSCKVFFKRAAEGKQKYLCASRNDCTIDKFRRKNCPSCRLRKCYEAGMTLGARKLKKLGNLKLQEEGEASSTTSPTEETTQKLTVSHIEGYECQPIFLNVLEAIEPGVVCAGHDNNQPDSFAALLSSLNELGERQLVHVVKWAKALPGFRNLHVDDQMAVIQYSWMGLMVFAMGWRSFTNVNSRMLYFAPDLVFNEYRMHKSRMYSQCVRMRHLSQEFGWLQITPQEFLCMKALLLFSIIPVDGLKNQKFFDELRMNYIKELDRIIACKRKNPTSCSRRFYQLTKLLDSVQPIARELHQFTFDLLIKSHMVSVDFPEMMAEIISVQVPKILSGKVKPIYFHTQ
Estrogen receptor beta (Homo sapiens), sequence (Q92731 whole entry, looked up, the tested form may be a part): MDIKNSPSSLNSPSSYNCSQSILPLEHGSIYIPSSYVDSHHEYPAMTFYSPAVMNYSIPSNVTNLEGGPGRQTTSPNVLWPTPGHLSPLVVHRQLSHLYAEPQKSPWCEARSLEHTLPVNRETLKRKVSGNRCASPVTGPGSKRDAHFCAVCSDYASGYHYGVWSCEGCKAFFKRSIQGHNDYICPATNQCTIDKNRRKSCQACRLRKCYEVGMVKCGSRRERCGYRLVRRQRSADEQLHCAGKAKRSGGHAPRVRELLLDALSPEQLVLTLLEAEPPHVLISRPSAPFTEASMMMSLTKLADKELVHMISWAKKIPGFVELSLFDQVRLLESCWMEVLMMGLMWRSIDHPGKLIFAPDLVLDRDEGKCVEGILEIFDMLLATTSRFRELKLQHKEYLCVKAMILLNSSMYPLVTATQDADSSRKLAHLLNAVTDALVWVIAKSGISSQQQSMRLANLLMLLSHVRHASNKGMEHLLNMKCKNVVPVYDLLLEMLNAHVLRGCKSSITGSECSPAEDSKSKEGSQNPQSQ
rat Mineralocorticoid Receptor (MR), Nr3c2 (gene 25672), sequence (P22199 whole entry, looked up): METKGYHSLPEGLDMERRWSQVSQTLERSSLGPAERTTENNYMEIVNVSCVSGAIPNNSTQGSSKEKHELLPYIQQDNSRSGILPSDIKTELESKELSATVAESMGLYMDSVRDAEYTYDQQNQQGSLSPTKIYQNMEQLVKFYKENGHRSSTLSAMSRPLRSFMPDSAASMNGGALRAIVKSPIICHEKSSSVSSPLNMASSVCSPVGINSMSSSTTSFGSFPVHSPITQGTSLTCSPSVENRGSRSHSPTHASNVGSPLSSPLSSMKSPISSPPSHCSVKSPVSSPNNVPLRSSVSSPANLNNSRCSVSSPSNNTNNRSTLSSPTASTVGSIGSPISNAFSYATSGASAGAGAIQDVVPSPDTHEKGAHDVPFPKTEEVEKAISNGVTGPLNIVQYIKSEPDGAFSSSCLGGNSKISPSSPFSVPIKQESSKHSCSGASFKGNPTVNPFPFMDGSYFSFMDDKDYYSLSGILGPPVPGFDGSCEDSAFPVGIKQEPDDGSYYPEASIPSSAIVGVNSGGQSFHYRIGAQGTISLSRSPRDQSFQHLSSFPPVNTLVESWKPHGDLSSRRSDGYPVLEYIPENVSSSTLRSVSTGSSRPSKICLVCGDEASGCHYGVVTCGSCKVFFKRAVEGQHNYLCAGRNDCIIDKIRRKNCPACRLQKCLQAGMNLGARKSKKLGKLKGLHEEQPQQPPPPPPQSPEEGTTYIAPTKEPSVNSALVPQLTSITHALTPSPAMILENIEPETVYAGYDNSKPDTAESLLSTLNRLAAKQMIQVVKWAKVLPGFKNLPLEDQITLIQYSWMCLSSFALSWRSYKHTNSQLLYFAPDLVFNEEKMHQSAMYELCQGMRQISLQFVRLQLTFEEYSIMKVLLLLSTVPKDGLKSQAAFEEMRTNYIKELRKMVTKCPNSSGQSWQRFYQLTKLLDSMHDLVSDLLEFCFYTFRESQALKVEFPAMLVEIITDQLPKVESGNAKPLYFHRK
T1 sequence (P03372 whole entry, looked up, the tested form may be a part): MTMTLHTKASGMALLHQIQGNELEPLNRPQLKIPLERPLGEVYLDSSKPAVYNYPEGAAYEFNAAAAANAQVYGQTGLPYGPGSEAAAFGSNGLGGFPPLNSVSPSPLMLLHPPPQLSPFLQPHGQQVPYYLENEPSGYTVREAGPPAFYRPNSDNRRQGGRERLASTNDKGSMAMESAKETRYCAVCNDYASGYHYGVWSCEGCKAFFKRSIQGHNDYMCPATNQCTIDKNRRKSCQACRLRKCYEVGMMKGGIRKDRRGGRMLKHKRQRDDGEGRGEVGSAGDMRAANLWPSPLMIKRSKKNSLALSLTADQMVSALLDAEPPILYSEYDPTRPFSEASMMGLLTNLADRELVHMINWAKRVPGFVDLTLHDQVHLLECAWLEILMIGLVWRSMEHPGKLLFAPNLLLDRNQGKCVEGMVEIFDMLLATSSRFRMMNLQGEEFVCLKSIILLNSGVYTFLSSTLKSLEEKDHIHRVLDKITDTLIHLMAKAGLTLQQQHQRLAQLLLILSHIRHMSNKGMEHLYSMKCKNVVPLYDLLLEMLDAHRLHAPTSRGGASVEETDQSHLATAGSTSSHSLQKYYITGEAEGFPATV
T1 sequence (Q92731 whole entry, looked up, the tested form may be a part): as the sequence (Q92731 whole entry, looked up, the tested form may be a part) above

Consider `Oc1ccc(Cl)cc1Cl`, for which the AC50 (as a rule, the concentration giving half of the maximal activity seen) in experiment [1] is 66.5 µM (active); in experiment [3] it was 50 µM (active). Besides, the outcome in experiment [2], in experiment [4] and in experiment [5] was inactive.

In the case of `N#Cc1ccc(N(CC(N)=O)CC(F)(F)F)cc1C(F)(F)F`, the outcome in [1] and in experiment [2] was inactive.

`NS(=O)(=O)C(F)(F)C(F)(F)C(F)(F)C(F)(F)C(F)(F)C(F)(F)C(F)(F)C(F)(F)F`: the AC50 in experiment [1] was 72.1 µM (active); in [6] it was 68.4 µM (active); in [2], 80.2 µM (active); in [3] it was 86.7 µM (active). Also, the call in [7] and in [8] was inactive.

As to `Cc1cccc(C)c1N`, the outcome in experiment [1], in experiment [2] and in experiment [3] was inactive.

In the case of `CC(C)C(=O)OCC(C)(C)C(OC(=O)C(C)C)C(C)C` (configuration not stated), the result in experiment [1], in experiment [2] and in experiment [3] was inactive.

As to `CCCCCCCCOC(=O)c1ccccc1C(=O)OCCCCCCCC`, the outcome in experiment [1], in experiment [6], in [7], in [2] and in experiment [3] was inactive.

Consider `CCC(C)(c1ccc(O)cc1)c1ccc(O)cc1`, for which the compound was classed as inactive in experiment [9] and in experiment [8].

Turning to `CCCCCCCCCC[N+](C)(C)CCCCCCCCCC`, the result in [1] and in experiment [2] was inactive. Further, in experiment [8], the AC50 was 861 nM (active).

For the compound `Cc1cc2c3c(c1)C(c1ccccc1)=N[C@@H](NC(=O)c1ccncc1)C(=O)N3CC2`, the result in experiment [1], in experiment [2] and in experiment [8] was inactive.

Consider `Cc1ccccc1O`, for which the result in experiment [1] and in [3] was inactive.

On to `Cc1ccccc1[N+](=O)[O-]`, for which, in experiment [2], the outcome was inactive.

On to `Clc1ccc(C(c2ccccc2Cl)C(Cl)(Cl)Cl)cc1` (configuration not stated), for which the half-maximal activity concentration (AC50) in experiment [3] is 2.09 µM (active) and 3.59 µM (active) and 1.83 µM (active).

As to `CCCCCCCCCc1ccc(O)cc1`, the AC50 in experiment [1] is 17.6 µM (active) and 14.6 µM (active) and 19.5 µM (active); in experiment [2], 36.2 µM (active) and 36 µM (active) and 48.1 µM (active); in experiment [3], 12.7 µM (active) and 12.4 µM (active). Besides, the compound was classed as inactive in experiment [10] and in experiment [5].

Turning to `O=S(=O)(O)C(F)(F)C(F)(F)C(F)(F)C(F)(F)C(F)(F)C(F)(F)F`, the compound was called inactive in experiment [8] and in [5].

Take `O=S(=O)(O)C(F)(F)C(F)(F)C(F)(F)C(F)(F)F`: the outcome in [2], in [3] and in experiment [8] was inactive.

For the compound `Cc1ccccc1CO[C@@H]1C[C@@]2(C(C)C)CC[C@]1(C)O2`, in experiment [6], the half-maximal activity concentration (AC50) is 79.7 µM (active). For the same compound, the compound was called inactive in [7] and in [4].

As for `Cc1cc(-c2ccc(N)c(C)c2)ccc1N`, the call in experiment [4] was inactive.

On to `CCCCCCOC(=O)c1ccccc1C(=O)OCCCCCC`, for which the compound was called inactive in experiment [9].

Consider `c1cc2ccc3cccc4ccc(c1)c2c34`, for which the result in [6], in experiment [7] and in experiment [8] was inactive.

For the compound `Oc1ccc(C(c2ccc(O)cc2)(C(F)(F)F)C(F)(F)F)cc1`, the AC50 is 16.9 µM (active) in experiment [9]; 19.2 µM (active) and 20.7 µM (active) and 19.7 µM (active) in experiment [8].

In the case of `CC1=C2C[C@H]3[C@@H](CC=C4C[C@@H](O)CC[C@@]43C)[C@@H]2CC[C@]12O[C@@H]1C[C@H](C)CN[C@H]1[C@H]2C`, the compound was classed as inactive in [6], in [7] and in [10].

For `CCNc1nc(NC(C)C)nc(SC)n1`, the call in [6], in experiment [7] and in experiment [3] was inactive.

Regarding `ClC1=C(Cl)[C@]2(Cl)[C@@H]3[C@@H]4C[C@@H]([C@H]5O[C@@H]45)[C@@H]3[C@@]1(Cl)C2(Cl)Cl`, the call in experiment [10] was inactive.

`Oc1c(Cl)c(Cl)c(Cl)c(Cl)c1Cl`: in experiment [8], the compound was called inactive.

In the case of `C[C@]12CCC(=O)C=C1CC[C@@H]1[C@@H]2CC[C@@]2(C)[C@H]1CC[C@]2(C)O`, in experiment [9], the AC50 is 0.0685 µM (active).

For `Cc1ccc(O)c(C)c1`, the result in experiment [1], in experiment [2], in experiment [3] and in experiment [8] was inactive.

In the case of `O=C(O)C(F)(F)C(F)(F)C(F)(F)C(F)(F)C(F)(F)F`, the outcome in [1], in experiment [2], in experiment [3] and in experiment [8] was inactive.

As for `CCC(C)(CC)c1cc(NC(=O)c2c(OC)cccc2OC)on1`, the outcome in [3] was inactive.

For the compound `CN(C)c1nc(=O)n(C2CCCCC2)c(=O)n1C`, the outcome in experiment [2] and in experiment [3] was inactive.

For `ClC(Cl)=C(c1ccc(Cl)cc1)c1ccc(Cl)cc1`, the compound was classed as inactive in [8] and in experiment [5].

`COc1ccc(O)c(C(C)(C)C)c1`: the AC50 in experiment [1] was 50 µM (active); in [2], 53.1 µM (active); in experiment [3] it was 31.8 µM (active); in experiment [5], 19.3 µM (active).

Turning to `OCC(O)CO`, the outcome in experiment [1], in [2], in experiment [3] and in experiment [8] was inactive.

In the case of `COS(=O)(=O)OC`, in experiment [10], the result was inactive.

Source of the values: PubChem BioAssay (EPA / NIEHS).
